Experimental data reported in the supplement of paper PMC10338343.
± gives the standard deviation.

Experiments:
[1] = test system: MILI (PIWIL2) piRISC loaded with L1MC piRNA (26 nt); assay: pre-steady-state target cleavage rate (min^-1); guide: L1MC piRNA 5'p-UAACUAAAUACUAUGCAAGCUGUAGG; higher = faster piRNA-guided slicing of the target
Summary of the method: (§1)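 Cleave-'n-Seq reactions paired 0.1 nM transcribed, DNA-blocked target RNA library with 1 nM active affinity-purified piRISC holding one synthetic guide, plus or minus 500 nM GTSF1 partner protein, in HEPES–potassium acetate buffer at 33 °C for 0–8 or 0–960 min. After sequencing of uncleaved targets and normalisation to depth and weakly complementary targets, the pre-steady-state cleavage rate was taken from a burst-and-steady-state fit. Three trials were pooled, and k3 was capped at 0.0001 min^-1.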

[2] = test system: EfPiwi piRISC loaded with L1MC piRNA (26 nt); assay: pre-steady-state target cleavage rate (min^-1); auxiliary factor: 500 nM Ephydatia muelleri Gtsf1; guide: L1MC piRNA 5'p-UAACUAAAUACUAUGCAAGCUGUAGG; MIWI and MILI are mouse PIWI proteins and EfPiwi is from a freshwater sponge; tags in brackets are library labels; higher = faster piRNA-guided slicing of the target
Summary of the method: as §1

[3] = auxiliary factor: 500 nM mouse GTSF1

| Sequence | pre-steady-state target cleavage rate [1, 3] | pre-steady-state target cleavage rate [2] | pre-steady-state target cleavage rate ([1]; auxiliary factor: none (no GTSF1)) |
| --- | --- | --- | --- |
| UCCUGCUACAGCUUGCAUAGAUUUAGUUA | 0.00937 ± 0.0054 | 0.00286 ± 0.0015 | – |
| UCCUGGAACAGCUUGCAUAGUAUUUUCUUA | 0.0439 ± 0.014 | 0.00388 ± 0.0027 | – |
| UCCUGGUACAGCUUGCAUAGUAUUCAGUUA | 0.058 ± 0.017 | 0.00472 ± 0.0022 | – |
| UCCUCCUACAGCUUGCAUAGUAUUUAGCUUA | 0.253 ± 0.075 | 0.00683 ± 0.0027 | – |
| UCCUGGUACAGCUUGCAUAGUAUUUAGGUA | 0.0562 ± 0.015 | 0.00463 ± 0.0022 | – |
| UCCUGGAUGUGCUUGCAUAGUAUUUAUUA | 0.00911 ± 0.0051 | 0.00271 ± 0.0022 | – |
| UCCUCCUACAGCUUGCAAAGAAUUUAGUUA | 0.0165 ± 0.0051 | 0.0033 ± 0.0027 | – |
| UCCUGGAUGUGCUUGCAUAGUAUUUAGUCUA | 0.0182 ± 0.006 | 0.00336 ± 0.0024 | – |
| UCCUCCUACAGCUUGCAUACGUAUUUAGUUA | 0.00561 ± 0.0046 | 0.0035 ± 0.0025 | – |
| UCCUGGUACAGCAUGCAUAGUAUUUAGAAA | 0.0581 ± 0.015 | 0.00215 ± 0.002 | – |
| UCCUCCUACAGCUUGCAUAGUAUUGUAGUUA | 0.166 ± 0.045 | 0.0032 ± 0.0012 | – |
| UCCUCCUACAGCUUGCAUAGUAUAAACAAA | 0.165 ± 0.043 | 0.00398 ± 0.0028 | – |
| UCCUGCUACAUGCUUGCAUAGUAUUUAGUUA | 0.0998 ± 0.021 | 0.00438 ± 0.002 | – |
| UCCUCCUUGAGCUUGCAUAGUAUUUAGAAA | 0.145 ± 0.025 | 0.00549 ± 0.0018 | – |
| UCCUCCUAGAGCUUGCAUAGUAUUUAGAUA | 0.123 ± 0.025 | 0.0043 ± 0.0018 | – |
| UCCUGGAUGUGCUUCCAUAGUAUUUAGUAA | 0.0304 ± 0.012 | 0.00486 ± 0.003 | – |
| UCCUGCUUGAGCUUGCAUAGUAUUUUCAAA | 0.0372 ± 0.013 | 0.00207 ± 0.0018 | – |
| UCCUGGAUGAGCUAGCAUAGAAUUUAGUUA | 0.0337 ± 0.011 | 0.00286 ± 0.0026 | – |
| UCCUGGAUGUCGAACCAUAGUAUUUAGUCA | – | < 0.0001 | < 0.0001 |
| UCCUGCUACAGCUUGCAUACUAUUUACUUA | 0.0359 ± 0.011 | 0.00325 ± 0.0023 | – |
